Laboratory results as given in PubChem BioAssay AID624300 (Southern Research Specialized Biocontainment Screening …, 2012).
Out of some 2,400 compounds screened, about 360 (15%) were called active.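 Rule for the calls: active = viability falls under 70% at one or more tested concentrations, taken as toxicity; inactive = viability stays over 70% at every dose.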 These entries were drawn from the full list. Measured potencies and affinities stand elsewhere.

Test: viability loss in HeLa cells – cytotoxicity control for MgcRacGAP inhibitor project, dose response (AID 624300)
Settings: CellTiter-Glo luminescence, 24 h; series mostly up to 100 µM
In the case of `Cc1cc(-c2n[nH]c(=S)n2/N=C/c2cccc(O)c2)n[nH]1`, the outcome is reported as “inactive”. For `COc1ccc(NC2CCCN(C(=O)c3cccc(N4CCNC4=O)c3)C2)cc1` (stereo not given), the outcome was “inactive”. In the case of `COc1cccc(Oc2cn[nH]c2-c2ccc(O)cc2O)c1`, the outcome is reported as “inactive”. For `COc1ccc(Oc2c(-c3ccc(O)cc3O)n[nH]c2C)cc1`, the outcome was “inactive”. In the case of `CC1=NN(C(N)=S)C(=O)C1N=Nc1ccc(O)cc1` (stereo not given), the outcome is reported as “inactive”. In the case of `O=C(O)c1ccc2c(c1)[C@@H]1C=CC[C@@H]1[C@H](c1ccccn1)N2`, the outcome is reported as “inactive”. With `CCN(CC)c1ccc(NC(=O)CNCc2ccccc2Cl)c(C)c1` the outcome was “inactive”. With `COc1ccc(CNc2ncc(-c3ccccc3)n2C)c(OC)c1OC` the outcome was “inactive”. With `COc1ccc(CNc2ncc(-c3ccc(F)cc3)n2C)cc1OC` the outcome was “inactive”. For `CCN1C(=O)c2ccc(C(=O)Nc3ccc(O)cc3C)cc2C1=O`, the outcome was “inactive”. For `CCn1nc(CC(C)C)cc1C(=O)N1CCCC(Nc2ccc(OC)cc2)C1` (stereo not given), the outcome was “inactive”. In the case of `CN1CCc2c1nc1ccccc1c2NC(=O)CN1CCCC1`, the outcome is reported as “inactive”. With `CC(C)NCC(=O)Nc1c2c(nc3ccccc13)CCC2` the outcome was “inactive”. In the case of `Cc1sc2c3ccsc3ccc2[n+]1C`, the outcome is reported as “inactive”. For `CC(C)(C)N(Cc1ccc2c(c1)OCO2)C(=O)/C=C\S(=O)c1ccccc1` (stereo not given), the outcome was “inactive”. In the case of `COc1ccc(C2NC(=O)C(C#N)=C(S)N2c2cccc(C)c2)cc1OC` (stereo not given), the outcome is reported as “inactive”. In the case of `CN(C)CCO/N=C(\c1ccc(Br)cc1)c1cccnc1`, the outcome is reported as “inactive”. With `COC(=O)c1ccc(NCc2c(O)ccc(O)c2Br)cc1Cl` the outcome was “inactive”. With `COC(=O)c1ccc(C(=O)OCCCc2nc3ccc(N)cc3[nH]2)cc1` the outcome was “inactive”. With `CCOC(=O)c1[nH]c2ccccc2c1NC(=S)Nc1cccc(C)c1C` the outcome was “inactive”. With `Cc1ccc(-c2n[nH]c(=S)n2/N=C/c2ccc(C(=O)O)cc2)cc1` the outcome was “inactive”. In the case of `COc1ccc2cc(OCC(=O)NNC(=O)Nc3ccc(F)cc3)ccc2c1`, the outcome is reported as “inactive”. With `Oc1ccc(CCc2ccccn2)cc1` the outcome was “inactive”. In the case of `CC(=O)NC(Cc1ccccc1)C(=O)Oc1ccc2ccccc2c1` (stereo not given), the outcome is reported as “inactive”. With `CN1C(=O)/C(=C/C=C2/CCCN2C)N(C)C1=S` the outcome was “inactive”. With `Cc1nc(Nc2ccc(O)cc2)c2c3c(sc2n1)CCCC3` the outcome was “inactive”. For `Oc1ccc(Nc2ncnc3ccccc23)cc1`, the outcome was “inactive”. In the case of `Cc1cccc(Nc2c(-c3ccc(O)cc3)nc3ncccn23)c1`, the outcome is reported as “inactive”. In the case of `COc1ccc(/C=N/N2CCN(C)CC2)cc1O`, the outcome is reported as “inactive”. For `CC1=NOC(=O)/C1=C\c1ccc(-c2ccc(Cl)c(C(=O)O)c2)o1`, the outcome was “inactive”. With `O=c1nc2s/c(=C\c3ccc(-c4ccccc4[N+](=O)[O-])o3)c(=O)n2nc1-c1ccccc1` the outcome was “inactive”. For `C=CCn1c(SCC(=O)Nc2ccc(N(C)C)cc2)nnc1-c1cccc(C)c1`, the outcome was “inactive”. In the case of `COc1ccc(NC2CCCN(C(=O)CCC3=NNC(=O)CC3)C2)cc1` (stereo not given), the outcome is reported as “inactive”. In the case of `COc1ccc(N2CCN(S(=O)(=O)c3c(C)nc4scc(C)n4c3=O)CC2)cc1`, the outcome is reported as “inactive”. With `N/N=C(\Cc1cscn1)c1ccc(O)cc1O` the outcome was “inactive”. In the case of `O=C(CN1CCN(c2ccc(O)cc2)CC1)Nc1ccc2c(c1)OCCCO2`, the outcome is reported as “inactive”. In the case of `Nc1nc2c(s1)CCc1ccccc1-2`, the outcome is reported as “inactive”. In the case of `COc1ccc2c(C)cc3n[nH]c(=S)n3c2c1`, the outcome is reported as “inactive”. With `NNc1ccc([N+](=O)[O-])c2[nH][nH]c(=O)c12` the outcome was “inactive”. In the case of `COc1cc(/C=N/Nc2cc(C)nc(NS(=O)(=O)c3ccccc3)n2)ccc1O`, the outcome is reported as “inactive”. With `CCN(CC)c1ccc(/C=N/Nc2nc(C)cc(C)n2)c(O)c1` the outcome was “inactive”. In the case of `Oc1ccc(C=NNc2nc3ccccc3s2)c(O)c1`, the outcome is reported as “inactive”. With `Cc1nc2ccccc2nc1N/N=C/c1ccc(O)cc1` the outcome was “inactive”. For `COc1ccc(-c2cnnc(N/N=C/c3ccc(O)c(O)c3)n2)cc1`, the outcome was “inactive”. With `CN(C)c1ccc(/C=N\Nc2ccccn2)cc1` the outcome was “inactive”. In the case of `COc1ccc(NCc2ccsc2)cc1`, the outcome is reported as “inactive”. For `COc1ccc(NC2CCCN(C(=O)CN3CCOC3=O)C2)cc1` (stereo not given), the outcome was “inactive”. For `CC1(C)CC(=O)C(C=Nc2ccc(N)cc2)=C(O)C1`, the outcome was “inactive”. With `COc1cc(/C=C/C(=O)OCC(=O)N2CC3(C)CC2CC(C)(C)C3)ccc1O` (stereo not given) the outcome was “inactive”. With `Cn1c(=O)c2[nH]c(=S)n(Cc3ccccc3)c2n(C)c1=O` the outcome was “inactive”. For `Cn1c(=O)[nH]c(=O)c2c1[nH]c(=S)n2CCCc1ccccc1`, the outcome was “inactive”. For `CN(C)c1ccc(NC(=S)NCC2CCCO2)cc1` (stereo not given), the outcome was “inactive”. In the case of `Cc1sc2ccc3sccc3c2[n+]1C`, the outcome is reported as “inactive”. With `Cc1cc(N(C)C)ccc1N=Nc1ccc(N)cc1` the outcome was “inactive”. With `O=C(CN1CCN(c2ncccn2)CC1)N1CCCC1` the outcome was “inactive”. For `Cc1nc2ccc(C(=O)Nc3ccc(N(C)C)cc3)cc2s1`, the outcome was “inactive”. With `CC(C)c1nc(SCC(=O)Nc2ccc(N(C)C)cc2)c2ccccc2n1` the outcome was “inactive”. With `Cc1ccccc1SCC(=O)OCC(=O)Nc1ccc(N(C)C)cc1` the outcome was “inactive”. For `CCn1c(SCC(=O)Nc2ccc(N(C)C)cc2)nnc1-c1cccc(C)c1`, the outcome was “inactive”. With `COc1cc(/C=N/NC(=O)CNc2n[nH]c(=O)[nH]c2=O)ccc1O` the outcome was “inactive”. With `CSc1ccc(CN2CCC(N3CC(C)OC(C)C3)CC2)cc1` (stereo not given) the outcome was “inactive”. In the case of `C=CCn1c(SCC(=O)c2ccc(O)c(O)c2)nnc1-c1cccc(OC)c1`, the outcome is reported as “inactive”. In the case of `CCn1c(CSc2nc3ccccc3s2)nnc1SCC(=O)c1ccc(O)c(O)c1`, the outcome is reported as “inactive”. For `CN(C)c1ccc(NS(=O)(=O)c2ccc(Cl)cc2)cc1`, the outcome was “inactive”. With `CS(=O)(=O)N1CCN(C2C3CC4CC(C3)CC2C4)CC1` (stereo not given) the outcome was “inactive”. For `COc1cc(/C=N/NC(=O)c2ccc(-n3cccc3)cc2)ccc1O`, the outcome was “inactive”. In the case of `O=C(N/N=C/c1ccc(O)cc1)c1cccc(C(F)(F)F)c1`, the outcome is reported as “inactive”. In the case of `Fc1ccc(CN2CCN(C(c3ccccc3)c3ccccc3)CC2)cc1`, the outcome is reported as “inactive”. In the case of `COc1cc(/C=N\NC(=O)c2ccc(Cn3nc([N+](=O)[O-])c(Cl)c3C)o2)ccc1O`, the outcome is reported as “inactive”. With `O=C(O)c1cc(N2C(=O)C=CC2=O)cc(N2C(=O)C=CC2=O)c1` the outcome was “inactive”. In the case of `Oc1ccc2c(ccc3[nH]cnc32)c1`, the outcome is reported as “inactive”. For `Nc1ccc2[nH]c(=S)[nH]c2c1`, the outcome was “inactive”. With `Cc1ccc(Nc2n[nH]c(=S)s2)cc1` the outcome was “inactive”. With `COc1ccc(N2CCN(c3ccc(C(N)=O)cc3[N+](=O)[O-])CC2)cc1` the outcome was “inactive”. In the case of `Cc1sc2ncnc(N(C)CCc3ccccn3)c2c1C`, the outcome is reported as “inactive”. For `CCOC(=O)c1c(C)[nH]sc1=S`, the outcome was “inactive”. With `CCN(CC)c1ccc(NC(=O)C2CCCC2)cc1` the outcome was “inactive”. For `CCN(CC)c1ccc(NC(=O)CSC(=O)c2ccccc2)cc1`, the outcome was “inactive”. For `CCN(CC)c1ccc(NC(=O)Nc2ccccc2)cc1`, the outcome was “inactive”. For `CCN(CC)c1ccc(/C=N/O)cc1`, the outcome was “inactive”. For `CCN(CC)c1ccc(/C=N/N2CCOCC2)c(O)c1`, the outcome was “inactive”. For `CN(C)c1ccc(/C=N/N2CCN(Cc3ccccc3Cl)CC2)cc1`, the outcome was “inactive”. For `CCOc1cc(/C=C2\SC(=O)N=C2N)ccc1O`, the outcome was “inactive”. With `C=CCN(CC=C)C(=O)C1CCN(Cc2ccc(OCc3ccccc3)cc2)CC1` the outcome was “inactive”. In the case of `COc1ccc(N2CCN(C(=O)NC3CCCCC3)CC2)cc1`, the outcome is reported as “inactive”. With `CC1=CC(C)(C)N(C(=O)CNC2CCCC2)c2cc(C)ccc21` the outcome was “inactive”. For `COc1cc(/C=N\NC(=O)c2c(C)nc3cc(C)ccn23)ccc1O`, the outcome was “inactive”. With `O=C1C(Cl)=C(NCCc2ccccc2)C(=O)c2ccccc21` the outcome was “inactive”. For `O=S1(=O)N=C(Nc2ccc(O)cc2)c2ccccc21`, the outcome was “inactive”. In the case of `COc1ccc(C=C2C(=O)c3ccccc3C2=O)cc1O`, the outcome is reported as “inactive”. In the case of `COc1ccc(O/C(=N\S(=O)(=O)c2ccccc2)c2ccccc2)cc1`, the outcome is reported as “inactive”. With `O=C(NN=Cc1ccc(O)cc1O)c1ccccc1NS(=O)(=O)c1cccs1` the outcome was “inactive”. In the case of `COc1ccc(Nc2ccc3ccccc3c2)cc1`, the outcome is reported as “inactive”. With `CN(C)c1ccc(NC(=O)CN2C(=O)c3ccccc3C2=O)cc1` the outcome was “inactive”. With `O=C(CNC(=O)c1cccnc1)N/N=C/c1ccc(O)cc1O` the outcome was “inactive”. In the case of `COc1cc(/C=C/C(=O)OCC(=O)c2ccc[nH]2)ccc1O`, the outcome is reported as “inactive”. In the case of `COCCNCC(=O)Nc1nc(C)cs1`, the outcome is reported as “inactive”. For `Cc1ccc(CNc2ccc(N3CCOCC3)cc2)s1`, the outcome was “inactive”. In the case of `CN(C1CCCCC1)S(=O)(=O)c1cccc2nsnc12`, the outcome is reported as “inactive”. With `COc1cc(/C=N/NC(=O)C2CCN(CC(O)COCc3ccccc3)CC2)ccc1O` (stereo not given) the outcome was “inactive”. For `COc1cc(/C=N/NC(=O)CNC(=O)c2ccco2)ccc1O`, the outcome was “inactive”. In the case of `O=C(/C(=C/c1ccccc1)n1cncn1)c1ccc(Cl)cc1Cl`, the outcome is reported as “inactive”. In the case of `COc1cc(-c2nc3cnccn3c2Nc2ccc(C)cc2)ccc1O`, the outcome is reported as “inactive”. In the case of `Cc1ccn2c(Nc3ccc4c(c3)OCO4)c(-c3ccc(O)cc3)nc2c1`, the outcome is reported as “inactive”. For `CCOc1ccc(N)cc1OC`, the outcome was “inactive”. For `Cc1cc(Cl)cc2sc(=S)[nH]c12`, the outcome was “inactive”. For `NC(=S)N/N=C/c1cccc(O)c1O`, the outcome was “inactive”. For `O=C(CNc1ccc2c(c1)OCO2)N/N=C\c1ccccc1Cl`, the outcome was “inactive”. With `Cc1ccc(C2CC(=O)N3CN(c4ccc(Br)cc4)CSC3=C2C#N)o1` (stereo not given) the outcome was “inactive”. With `OC1CCN(C(=S)Nc2ccc(Nc3ccccc3)cc2)CC1` the outcome was “inactive”. In the case of `Nc1ccc(N2CCN(c3ccc(Cl)c(Cl)c3)CC2)cc1`, the outcome is reported as “inactive”. For `CCN(Cc1ccncc1)Cc1ccc(OC)c(OC)c1`, the outcome was “inactive”. For `COc1ccc(NC2CCCN(C(=O)COc3ccc(Cl)cc3C)C2)cc1OC` (stereo not given), the outcome was “inactive”. In the case of `COc1ccc(NC(=O)n2ncc3c(C)cccc32)cc1OC`, the outcome is reported as “inactive”. With `CCCC(=Nc1ccc(N)cc1)C1=C(O)C(C(=O)OC)C(C)(C)CC1=O` (stereo not given) the outcome was “inactive”. With `COc1ccc(N2CCN(C(CNC(=O)CC(C)(C)C)c3ccc4c(c3)OCO4)CC2)cc1` (stereo not given) the outcome was “inactive”. With `COC(=O)NCC(c1ccc2c(c1)OCO2)N1CCN(c2ccc(OC)cc2)CC1` (stereo not given) the outcome was “inactive”. In the case of `COc1cc2c(cc1N)-c1ccc(N)cc1C2=O`, the outcome is reported as “inactive”. In the case of `COc1cc(/C=C/CN2CCN(Cc3ccc(C)o3)C(CCO)C2)ccc1O` (stereo not given), the outcome is reported as “inactive”. In the case of `COc1ccc(/C=N/NC(=O)c2cc[n+]([O-])cc2)cc1O`, the outcome is reported as “inactive”.
